Records with an inconclusive call do not appear. Unmarked numbers belong to inactive results. Active and inactive are the calls of the source. Calls follow the shape of the full dose curve.
Assay: qHTS assay to identify small molecule agonists of the NFkB signaling pathway - cell viability counter screen (AID 1159515); also: nearly all actives have a fitted effect of over 55% in size
Details: NFkB-bla ME-180 viability, CellTiter-Glo luminescence, 5 h; series mostly up to 61 µM; activity, negative = cytotoxic: at the top concentration
Description: National Center for Advancing Translational Sciences [NCATS]
NIH Chemical Genomics Center [NCGC]
U.S. Environmental Protection Agency [EPA]
National Institutes of Environmental Health Sciences [NIEHS]
National Toxicology Program [NTP]
U.S. Food and Drug Administration [FDA]
Transcription factors and their stimulated target gene expression play pivotal roles across many cellular processes including responses to environmental stimuli. Proper regulation of associated pathways is critical to maintain cell health and function. Constitutive activation of transcription factor pathways has been implicated in tumors as it may block cellular functions such as apoptosis and lead to invasion and metastasis. One important transcription factor that stimulates gene expression in response to cytokines, UV radiation, and other stimuli is nuclear factor-kappa B (NFkB). To measure activation of the NFkB pathway, the CellSensor NFkB-bla ME-180 cell line (Life Technologies, Carlsbad, CA) that stably expresses beta-lactamase reporter gene under the regulation of a NF-kB response element was used. This assay allows measurement of the NFkB pathway activity induced by compounds in a ME-180 cell line. This system quantitates NF-kB activity using a FRET-based assay system where beta-lactamase expression disrupts FRET, allowing for fluorescent measurement of activity. This cell line has been used to screen the Tox21 10K compound library and to identify compounds that induce the NFkB pathway activity. The cytotoxicity of the Tox21 compound library against the NFkB-bla ME-180 cell line was tested in parallel by measuring cell viability using the CellTiter-Glo assay in the same wells.
Tox21 Assay Protocol Summary:
NFkB-bla ME-180 cells were dispensed at 2,000 cells/6 uL of assay medium per well into black wall/clear-bottom 1536-well plates using a Multidrop Combi (ThermoFisher Scientific, Waltham, MA) dispenser. After the assay plates were incubated at 37 C and 5% CO2 for an overnight, 23 nL of compounds dissolved in DMSO, positive controls or DMSO only was transferred to the assay plate by a Pintool station (Kalypsys, San Diego, CA). The assay plates were incubated at 37 C and 5% CO2 for 5 hr. One uL of LiveBLAzer B/G FRET substrate (Life Technologies) was added using a Flying Reagent Dispenser (Aurora Discovery, San Diego, CA) and the plates were incubated at room temperature for 1.5 hr. Fluorescence intensity (405 nm excitation, 460 nm and 530 nm emissions) was measured using an Envision plate reader (PerkinElmer, Shelton, CT). For cytotoxicity, 3 ul/well of CellTiter-Glo reagent was added into the assay plates using an FRD. After 30 min incubation at room temperature, the luminescence intensity was measured using a ViewLux plate reader (PerkinElmer).
% is scaled to controls: 0 for no effect and ±100 for the full control effect; potency is read from the fitted curve at half-maximal effect.

Q: For `Fc1ccc([C@@H]2CCNC[C@H]2COc2ccc3c(c2)OCO3)cc1`, which “activity, negative = cytotoxic” value is on record?
A: -11.6%

Q: Which “activity, negative = cytotoxic” value does the source give for `CCOC(=O)/C=C(C)/C=C/C=C(C)/C=C/c1c(C)cc(OC)c(C)c1C` here?
A: 0%

Q: With `CCCCCCCCCCCCCCCC[N+](C)(C)CCN(Cc1ccc(OC)cc1)c1ncccn1` as the compound, how does the Potency read?
A: 23.9 µM (active)

Q: Which “activity, negative = cytotoxic” value does the source give for `CCCCC(CC)COC(=O)c1ccccc1C(=O)O` (stereo not given) here?
A: -5.53% [at 78.8 µM]

Q: For `C[C@@H](NCCCc1cccc(C(F)(F)F)c1)c1cccc2ccccc12`, which Potency is on record?
A: 23.9 µM (active)

Q: Which “activity, negative = cytotoxic” value does the source give for `CC(C)(C)C(=O)OCOC(=O)[C@@H]1N2C(=O)[C@@H](NC(=O)[C@H](N)c3ccccc3)[C@H]2SC1(C)C` here?
A: 4.92%

Q: With `CCc1cc(SCc2sc(-c3ccc(C(F)(F)F)cc3)nc2CN2CCN(c3ccc(OC)cc3)CC2)ccc1OCC(=O)O` as the compound, how does the Potency read?
A: 43.6 µM (active)

Q: Which “activity, negative = cytotoxic” value does the source give for `O=C(c1ccc(F)cc1)C1CCN(CCn2c(=O)[nH]c3ccccc3c2=O)CC1` here?
A: -1.23%

Q: Which Potency does the source give for `CCCCC(CC)CN=C(N)NC(N)=NCCCCCCN=C(N)NC(N)=NCC(CC)CCCC` (stereo not given) here?
A: 19 µM (active)

Q: For `Clc1ccc2n[nH]nc2c1`, which “activity, negative = cytotoxic” value is on record?
A: 8.5%

Q: Which “activity, negative = cytotoxic” value does the source give for `O=C1CCCCCN1SSN1CCCCCC1=O` here?
A: 14.9%

Q: Which “activity, negative = cytotoxic” value does the source give for `Nc1nc2ccccc2n1Cc1ccc(F)cc1` here?
A: -24.1%

Q: Which “activity, negative = cytotoxic” value does the source give for `ON=C1CCCC1` here?
A: 9.45% [at 78.8 µM]

Q: With `O=c1[nH]sc2cc(Cl)ccc12` as the compound, how does the “activity, negative = cytotoxic” value read?
A: -21.6%

Q: Which Potency does the source give for `CCCCCCCCCCCCCCCCCC[N+](C)(C)Cc1ccccc1` here?
A: 22.1 µM (active)

Q: With `CO[Si](CCCNc1ccccc1)(OC)OC` as the compound, how does the “activity, negative = cytotoxic” value read?
A: -1.19%

Q: With `CCc1cc(Cc2cc(CC)c(N)c(CC)c2)cc(CC)c1N` as the compound, how does the Potency read?
A: 49 µM (active)

Q: Which “activity, negative = cytotoxic” value does the source give for `O=CC=C(c1ccccc1)c1ccccc1` here?
A: 27.2% [at 78.8 µM]

Q: Which “activity, negative = cytotoxic” value does the source give for `Clc1ccc2nsnc2c1NC1=NCCN1` here?
A: 13.8%

Q: Which “activity, negative = cytotoxic” value does the source give for `CC(C)(C)C(=O)OCOC(=O)C1N2C(=O)CC2S(=O)(=O)C1(C)C` (stereo not given) here?
A: 6.55%

Q: For `O=C(OCC(COC(=O)c1ccccc1)(COC(=O)c1ccccc1)COC(=O)c1ccccc1)c1ccccc1`, which “activity, negative = cytotoxic” value is on record?
A: -8.41%

Q: For `CCc1cc(Cc2cc(CC)cc(C(C)(C)C)c2O)c(O)c(C(C)(C)C)c1`, which Potency is on record?
A: 15.5 µM (active)

Q: For `Oc1ccc(Cl)cc1Sc1cc(Cl)ccc1O`, which “activity, negative = cytotoxic” value is on record?
A: -8.69%

Q: Which “activity, negative = cytotoxic” value does the source give for `C=CC(=O)OCCn1c(=O)n(CCOC(=O)C=C)c(=O)n(CCOC(=O)C=C)c1=O` here?
A: -5.45%

Q: For `N/C(=N\N=C\c1ccc(Cl)cc1)N/N=C/c1ccc(Cl)cc1`, which Potency is on record?
A: 13.4 µM (active)

Q: With `OC1(c2ccc(Cl)c(C(F)(F)F)c2)CCN(CCCC(c2ccc(F)cc2)c2ccc(F)cc2)CC1` as the compound, how does the Potency read?
A: 12 µM (active)

Q: Which Potency does the source give for `CCCCCCCCCCCCCCCCCC[N+](C)(C)C` here?
A: 55.1 µM (active)

Q: Which Potency does the source give for `N=C1N=C(N)c2cc3ccccc3cc21` here?
A: 49 µM (active)

Q: For `CN(C)c1ccc(SC#N)cc1`, which Potency is on record?
A: 17.4 µM (active)

Q: Which “activity, negative = cytotoxic” value does the source give for `CCC1=C[C@@H]2CN(C1)Cc1c([nH]c3ccccc13)[C@@](C(=O)OC)(c1cc3c(cc1OC)N(C)[C@H]1[C@@](O)(C(=O)OC)[C@H](OC(C)=O)[C@]4(CC)C=CCN5CC[C@]31[C@@H]54)C2` here?
A: 22.4%

Q: For `CC(C)C(C)(C)C(C)(C)C(C)(C)S`, which “activity, negative = cytotoxic” value is on record?
A: 0.858%

Q: For `O=C1CCCc2c1cc1ccc3cccc4ccc2c1c34`, which “activity, negative = cytotoxic” value is on record?
A: -24.3% [at 78.8 µM]

Q: Which “activity, negative = cytotoxic” value does the source give for `CCCCN1CCCC[C@H]1C(=O)Nc1c(C)cccc1C` here?
A: -4.07%

Q: Which “activity, negative = cytotoxic” value does the source give for `CCN(C(=O)c1cc(C)cc(OC[C@H](C)Nc2ccncc2)c1)C(C)C` here?
A: -4.88%

Q: Which “activity, negative = cytotoxic” value does the source give for `C/C=C1/C(=O)C[C@H]2[C@@H]3CCC4=CC(=O)CC[C@]4(C)[C@H]3CC[C@]12C` here?
A: 3.77%

Q: For `NNc1nc(-c2ccc([N+](=O)[O-])cc2)cs1`, which “activity, negative = cytotoxic” value is on record?
A: -5.91%

Q: Which Potency does the source give for `[Cl][Bi]([Cl])([c]1ccccc1)([c]1ccccc1)[c]1ccccc1` here?
A: 54.6 µM (active)

Q: With `O=C1c2c(O)ccc(Nc3ccc(CCO)cc3)c2C(=O)c2c([N+](=O)[O-])ccc(O)c21` as the compound, how does the “activity, negative = cytotoxic” value read?
A: -2.52%

Q: With `CN(C)[C@@H]1C(=O)C(C(N)=O)=C(O)[C@@]2(O)C(=O)C3=C(O)c4c(O)ccc(Cl)c4[C@@H](O)[C@H]3C[C@@H]12` as the compound, how does the “activity, negative = cytotoxic” value read?
A: 1.22%

Q: For `C=C(C)C(=O)OCC(O)COc1ccc(C(C)(C)c2ccc(OCC(O)COC(=O)C(=C)C)cc2)cc1` (stereo not given), which “activity, negative = cytotoxic” value is on record?
A: -9.7%
